Giardia kill = kills Giardia lamblia | Giardia lamblia trophozoite viability | activity change, % at 7.66 µM, hits read low | actives 0.15% (n = 340,000) | AID 540267; in the data active = activity change below about -80%; inconclusive = between about -30% and that limit;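 also: parasites exposed to compound for two days anaerobically before the ATP read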
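Anaerobic 48 hrs incubation at 37 deg C of 100 trophozoites/well with test compounds; ATPLite 1-Step luminescence, 15-30 min RT, reports cellular ATP as viability.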
DT40 TDP1 no CPT = qHTS for Inhibitors of human tyrosyl-DNA phosphodiesterase 1 (TDP1): qHTS in cells in absence of CPT. DT40 Tdp1-/- hTDP1 cells, no CPT, ATP luminescence, 48 h. actives 15% (n = 420,000). Potency, µM (highest dose often 46.2 µM), inactives show at the highest dose activity change, negative = growth inhibition, most hits filed as inhibitors; also: potency is read from the fitted curve at half-maximal effect; nearly all actives have a fitted effect of over 55% in size
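Compound effects on proliferation are scored in DT40 Tdp1-/-;hTDP1 cells in the absence of CPT. ATP levels (CellTiter-Glo luminescence) are recorded after a ≥48 hr, 37 °C incubation.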
TDP1 cell CPT = DT40-hTDP1 cell growth loss with CPT. chicken DT40 Tdp1-/-;hTDP1 cells + 20 nM CPT, ATP luminescence, 48 h. Potency, µM (series often up to 46.2 µM), without a hit: at the top dose activity change, negative = growth inhibition, usual class: inhibitors. actives 12% (n = 420,000); also: potency is read from the fitted curve at half-maximal effect; nearly all actives have a fitted effect of over 55% in size
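Chicken DT40 Tdp1-/- cells stably complemented with human TDP1 were seeded at 400 cells/well in medium containing 20 nM camptothecin, exposed to pin-transferred compounds, and grown at 37 °C for at least 48 hr. Viability was read as ATP luminescence.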
TDP1 inh = inhibitors of human tyrosyl-DNA phosphodiesterase TDP1; AID 485290; Potency, µM (top dose mostly 130 µM), inactives show at the highest dose activity change, negative = inhibition, most hits filed as inhibitors; actives 0.28% (n = 350,000); recombinant TDP1, AlphaScreen DNA substrate cleavage; also: potency is read from the fitted curve at half-maximal effect; nearly all actives have a fitted effect of over 40% in size
Target sequence (Q9NUW8 whole entry, looked up): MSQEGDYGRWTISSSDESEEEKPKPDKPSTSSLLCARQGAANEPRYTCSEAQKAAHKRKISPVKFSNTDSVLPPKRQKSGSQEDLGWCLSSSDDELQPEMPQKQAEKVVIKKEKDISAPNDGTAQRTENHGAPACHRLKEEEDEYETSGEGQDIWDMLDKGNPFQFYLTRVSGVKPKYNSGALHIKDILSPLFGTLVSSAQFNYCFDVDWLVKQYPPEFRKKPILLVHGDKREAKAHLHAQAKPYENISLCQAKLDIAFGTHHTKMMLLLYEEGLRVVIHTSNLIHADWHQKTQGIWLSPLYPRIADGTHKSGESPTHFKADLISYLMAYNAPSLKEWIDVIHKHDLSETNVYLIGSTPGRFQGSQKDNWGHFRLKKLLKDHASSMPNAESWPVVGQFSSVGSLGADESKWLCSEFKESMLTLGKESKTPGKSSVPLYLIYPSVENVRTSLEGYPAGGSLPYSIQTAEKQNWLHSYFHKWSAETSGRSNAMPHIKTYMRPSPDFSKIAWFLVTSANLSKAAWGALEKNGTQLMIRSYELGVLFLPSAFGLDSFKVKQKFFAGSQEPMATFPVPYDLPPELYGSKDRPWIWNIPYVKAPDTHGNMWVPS
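Here, a 5' biotin and 3' phosphotyrosine-FITC DNA oligonucleotide reports Tdp1 activity: intact substrate bridges AlphaScreen beads, while cleavage leaves a 3' phosphate and drops signal. All incubations at room temperature.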
IL1B secr inh = inflammasome signaling inhibition, IL-1 beta readout; activity change, % at 57.5 µM; THP-1 LPS/ATP IL-1B secretion, AlphaLISA, 16 h; hits give low values; actives 4.7% (n = 360,000); in the data active = activity change below about -50%; inconclusive = mostly about -30% to -49%
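THP-1 cells pretreated 1 hr with compounds (up to 57.5 uM final), then stimulated with LPS (250 ng/mL final) plus ATP (1.25 mM final); secreted IL-1B measured by AlphaLISA after 16 hr, decreased signal indicating inhibition.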
ELG1 DNA repair = inhibitors of ELG1-dependent DNA repair in HEK293T cells; HEK293T ELG1-luciferase reporter, luminescence, 16 h; DNA damage induced by 5-fluorouridine; actives 2.3% (n = 330,000); AID 504467; Potency, µM (top dose mostly 46.1 µM), for inactives: top-dose activity change, negative = inhibition, actives largely listed as inhibitors; also: potency is read from the fitted curve at half-maximal effect; nearly all actives have a fitted effect of over 55% in size
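Step one: seed 2,000 cells per well. Step two: pin-transfer compound or DMSO alongside 5-fluorouridine. Step three: incubate 16 hr, 37 °C, 5% CO2. Step four: add ONE-Glo, wait 30 min, read luminescence.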
An asterisk follows results filed as active; ? = inconclusive; . = no result shown; [ ] = remark or other dose. An excerpt weighted towards active compounds, which were near 19% of everything screened. Unless noted, calls follow the shape of the dose curve; as a rule, active = well fitted curve in the direction sought with a large enough effect; inconclusive = small, poorly fitted or top-dose-only effect, or another doubt; inactive = no such curve, though single readings can be large; an effect the other way counts as inactive or inconclusive. % is scaled to controls: 0 for no effect and ±100 for the full control effect.

SMILES	Giardia kill	DT40 TDP1 no CPT	TDP1 cell CPT	TDP1 inh	IL1B secr inh	ELG1 DNA repair
O=C(CCCN1C(=O)/C(=C\c2ccccc2)SC1=S)N1CCOCC1	-17.7	?	23.1µM*	8.5%	-83.9*	18.3µM*
CCOC(=O)c1cnc2ccc(OCC)cc2c1N1CCN(c2cccc(Cl)c2)CC1	.	8.2µM*	16.4µM*	3.2%	.	.
O=C1C(=O)N(CCCc2ccccc2)c2ccccc21	0.6	1.64µM*	2.06µM*	.	-5.5	4.4%
CCN1CCN(C(=O)c2cc3nc(-c4ccccc4)cc(C(F)(F)F)n3n2)CC1	3.5	-6.0%	-18.4%	4.5%	-15.0	15.8%
COC(=O)c1ccc(CNc2ccc(C(C)=O)cc2)cc1	.	14.6µM*	?	.	0.0	.
Cc1noc2ncnc(N3CCCC(C(=O)Nc4cccc(C(F)(F)F)c4)C3)c12 (stereo not given)	.	18.4µM*	14.6µM*	5.3%	.	.
CNCC(O)CN(c1ccccc1)c1ccccc1 (stereo not given)	-23.5	?	?	3.0%	?	-2.8%
CC(=O)C1=C(O)C(=O)N(Cc2ccccc2)C1c1ccco1 (stereo not given)	-3.9	1.5%	3.5%	0.794µM*	-0.9	1.8%
COc1ccc(/C=C/C(=O)NNC(=O)C(C)Oc2ccccc2F)cc1OC (stereo not given)	?	8.3%	-2.8%	0.2%	-4.9	-3.0%
CCCNC(=O)NC(=O)COC(=O)c1ccc(S(=O)(=O)N(C)c2ccccc2OC)cc1	3.8	20.6µM*	29.1µM*	1.2%	27.1	-19.8%
CCOC(=O)c1ccc(CN2CCCC(C)(C(=O)NCCOC)C2)cc1 (stereo not given)	.	?	?	.	21.7	.
COc1ccc(C(C(=O)NC2CCCCC2)N(C(=O)c2ccco2)c2ccccc2OC)cc1 (stereo not given)	-5.7	16.4µM*	?	2.3%[0.0935 µM]	-20.0	?
Cc1ccccc1-c1noc(-c2ccc(N3CCCCC3)c([N+](=O)[O-])c2)n1	.	11.6µM*	?	5.7%	.	.
CCNc1ccc(S(=O)(=O)N(C)C)cc1NCC(=O)Nc1ccccc1F	6.0	?	-10.8%	6.8%	7.7	-26.2%
CCOC(=O)c1ccc(NC(=O)c2cnn(-c3ccc(C)cc3C)c2C2CCN(C(=O)OC(C)(C)C)CC2)cc1	.	16.4µM*	?	0.0%	.	.
CCOC(=O)N1CCC(Nc2c(-c3ccccc3)c(=O)c2=O)CC1	-9.7	23.1µM*	?	1.0%	5.5	-15.0%
COC(=O)c1[nH]c2cccc(OC)c2c1NC(=O)CCN1CCN(c2ccccc2OC)CC1	-8.8	12.6µM*	10µM*	2.0%	-0.9	?
Cc1oc(-c2ccccc2)nc1CNS(=O)(=O)c1ccc(Cl)cc1	.	-30.0%	?	6.2%	.	.
COc1ccc(NC(=O)CSc2nnc3c(n2)[nH]c2ccc(S(=O)(=O)N(C)C)cc23)c(OC)c1	8.6	?	?	.	.	.
Cn1c2ccc(F)cc2c2nnc(SCC(=O)Nc3cccc(O)c3)nc21	9.9	?	1.0%	.	-71.0*	-6.8%
OCCCNc1ncnc2c1ncn2[C@H]1CN(C2CCCC2)C[C@@H](CO)O1	.	-6.7%	-12.7%	.	32.9	.
COc1ccc(S(=O)(=O)N2CCN(CC(=O)c3ccc(O)c(O)c3)CC2)cc1	-13.0	?	?	-0.1%	20.7	6.2%
Cc1cc(C)c2ccc(=O)n(CC(=O)N/N=C/c3ccccc3Cl)c2n1	5.9	-13.8%	2.7%	-5.6%	14.7	0.7%
